Sampled rows, rich in hits. Any-hit rate of the full collection: about 7.8%.
HCV inh – blocks hepatitis C virus; Huh7.5.1 HCVcc-Cre infection, luciferase reporter, 44 h; Potency, µM (series often up to 41.8 µM), for the others: top-dose activity change, negative = inhibition, most hits filed as inhibitors; 340,000 compounds, 3.4% hits; AID 651820; active means well fitted inhibition curve with a large enough effect; inconclusive means small, poorly fitted or top-dose-only effect, or another doubt; inactive means no such curve, though single readings can be large or run the other way; further: potency means the concentration at half of the fitted maximal effect
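Seed cells (1,000/well) for 4 h; treat with compound and infect with HCVcc-Cre, moi about 0.5. Incubate 44 h, then detect luciferase activity.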
Vaccinia Venus – inhibitors of vaccinia virus (Venus reporter); Vaccinia virus Venus reporter expression, fluorescence; Potency, µM (top dose mostly 36.5 µM), without a hit: at the highest dose activity change, negative = inhibition, usual class: inhibitors; 330,000 compounds, 0.46% hits; AID 720580; calls by dose curve; tested in A549 cells; further: potency means the concentration at half of the fitted maximal effect; nearly all actives have a fitted effect of over 30% in size
Marburg entry inh – inhibitors of Marburg virus binding or cell entry; Marburg virus pseudotyped entry inhibition, cell reporter; Potency, µM (highest dose often 37.8 µM), without a hit: at the top dose activity change, negative = inhibition, most hits filed as inhibitors; 300,000 compounds, 1.8% hits; calls by dose curve; tested in HEK293 cells; further: potency means the concentration at half of the fitted maximal effect
VACV mCherry inh – vaccinia inhibition (mCherry reporter). Vaccinia virus mCherry reporter infection, fluorescence. Potency, µM (top dose mostly 36.5 µM), for the others: top-dose activity change, negative = inhibition, actives largely listed as inhibitors. 310,000 compounds, 0.63% hits. AID 720579; calls by dose curve; tested in A549 cells; further: potency means the concentration at half of the fitted maximal effect; nearly all actives have a fitted effect of over 35% in size
HCMV antiviral – blocks human cytomegalovirus replication. activity change, negative = inhibition, % at 57.5 µM. 410,000 compounds, 4.5% hits. HFF cells, HCMV-luciferase reporter, 72 h; hits give low values; in the data active means activity change below about -60%; inconclusive means no clear call, values can overlap the other calls; inactive means above about -39%
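Human foreskin fibroblasts infected with luciferase-reporter HCMV at MOI 1 PFU/cell, compounds at two doses. Luciferase measured 72 h post infection; normalized to buffer-only basal and Salinomycin (10uM) controls.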
LASV entry inh – Lassa virus entry inhibition; Lassa virus pseudotype entry inhibition, cell reporter; Potency, µM (titrated, usually from 37.9 µM), for the others: top-dose activity change, negative = inhibition, usual class: inhibitors; 300,000 compounds, 1.2% hits; AID 540256; calls by dose curve; tested in HEK293 cells; further: potency means the concentration at half of the fitted maximal effect; nearly all actives have a fitted effect of over 50% in size
Starred values were filed as active, the others as inactive; i = inactive; ? = inconclusive; · = not tested or not shown; [ ] = dose if it differs, or a comment. On the % scale 0 is the no-effect control and ±100 the full control effect.

SMILES	HCV inh	Vaccinia Venus	Marburg entry inh	VACV mCherry inh	HCMV antiviral	LASV entry inh
Cn1ncc(Cl)c1C(=O)N1CCN(C23CC4CC(CC(C4)C2)C3)CC1	23%	-17%	9%	-4%	-77*	?
COc1ccc(CCn2c(=S)[nH]c(=O)c3cccnc32)cc1OC	·	-29%	·	-16%	·	·
O=C1c2ccccc2C(=O)N1CCCC[C@]12Cc3ccccc3[C@H](O1)c1c(c3ccccc3oc1=O)O2	·	·	-29%[14.2 µM]	·	·	·
CC(C)(C)C1CCc2nc(NC(=O)COc3ccccc3[N+](=O)[O-])sc2C1 (centres undefined)	·	1%	28%[46.1 µM]	i	-91*	-22%[46.1 µM]
CCCCNC(=O)CCCn1c(=O)c2ccccc2n(Cc2ccccc2C)c1=O	·	-14%	?	-24%	-10	?
COc1nc(-c2ccc(C)cc2)ccc1-c1noc(-c2cccnc2)n1	4%	-8%	7%	-14%	0	8%
Cc1cc(C(=O)Nc2ccccc2-c2nc(CNC(=O)C3(C)CCCCC3)c(C)o2)c(C)o1	·	2%	·	-8%	·	·
CC(=O)N(c1cc(C)ccc1C)c1ccccc1[N+](=O)[O-]	0%	-16%	?	-11%	-63*	19%[46.1 µM]
O=C(Nc1cccc(F)c1)c1oc2ccccc2c1NC(=O)C12CC3CC(CC(C3)C1)C2	·	-4%	0%[46.1 µM]	7%	-13	?
COc1ccc(OC)c(-n2c(=S)[nH]c3cc(C(=O)NCCCN4CCCC4=O)ccc3c2=O)c1	·	·	·	·	66	·
C=CC1CN(C(=O)OCC(Cl)(Cl)Cl)C2CC3c4ccc(OC)cc4NC3C3CC1C2CO3 (centres undefined)	10µM*	-13%	·	-19%	·	·
Cc1onc(-c2ccccc2Cl)c1C(=O)NC1C(=O)N2C1SC(C)(C)C2C(=O)O (centres undefined)	·	-7%	·	-10%	·	·
CCc1ccc(C(=O)c2cn(CC(=O)Nc3ccc(Cl)cc3)c3cc4c(cc3c2=O)OCO4)cc1	·	-8%	4.5µM*	-15%	13	?
Cc1ccc(C(=O)c2cn(Cc3ccccc3C)c3nc(C)ccc3c2=O)cc1	·	-12%	?	-17%	?	?
Cc1nnc(NC(=O)c2nc(SCc3ccccc3F)ncc2Cl)s1	·	-1%	-12%[46.1 µM]	-6%	31	-1%[46.1 µM]
Cc1cc(C)nc(N2CCN(C(=O)c3ccc(S(=O)(=O)N4CCCCCC4)cc3)CC2)n1	11µM*	-7%	2%[46.1 µM]	-15%	-7	29%
COc1cccc(CN2CC3(CCN(C)CC3)c3c(n(C)c4cc(OC)ccc34)[C@H]2CO)c1	·	·	·	·	-14	·
CCN(CC)c1cc(C)c2cc(NC(=O)c3ccc(OC)c(OC)c3)ccc2n1	·	0%	?	5%	-89*	?
CCOC(=O)CC[C@H](NC(=O)Cn1cnc2c(SC)nc(N)nc21)C(=O)OCC	-3%	0%	·	-14%	-6	·
O=S(=O)(Nc1ccc(N2CCCCC2)cc1)c1ccccc1F	-27%	-12%	17%	i	-19	-4%
CC(NCC(=O)Nc1cc(S(=O)(=O)N2CCCCCC2)ccc1Cl)c1ccccc1 (centres undefined)	13µM*	·	·	·	-27	·
c1cncc(-c2nc(NCCN3CCOCC3)c3ccccc3n2)c1	·	19%	·	16%	·	·
O=C(COc1ccccc1)Nc1ccc(S(=O)(=O)NCc2ccco2)cc1	?	·	?	·	9	23µM*
COc1cc(C(=O)OCC(=O)c2c[nH]c3ccccc23)ccc1OCC(=O)N1CCOCC1	-24%	·	-14%	·	-64*	?
COC(=O)c1ccc(CN2C(=O)c3ccccc3S2(=O)=O)cc1	17%	·	18%	·	64	-15%
SMILES	HCV inh	Vaccinia Venus	Marburg entry inh	VACV mCherry inh	HCMV antiviral	LASV entry inh
C/C(=C1/SC(N2CCCC2)=NC1=O)c1ccc(Br)cc1	?	-9%	4.5µM*	·	-5	4.5µM*
Cc1cc(C)cc(N=Cc2ccc([N+](=O)[O-])s2)c1	?	-7%	?	-21%	-1	?
Cc1cc(-c2ccc(C)c(S(=O)(=O)N(Cc3cccs3)C(C)C)c2)on1	·	?	·	-4%	-77*	-30%[46.1 µM]
COc1ccc(C2=CC(=O)N(CCC(N)=O)C2)cc1	·	·	·	·	13	·
COc1ccc(C2C=C(c3ccccc3)Nc3nc(NC(=O)c4cccc([N+](=O)[O-])c4)nn32)cc1 (centres undefined)	·	-6%	-11%[46.1 µM]	0%	-8	16%[46.1 µM]
Cc1cccc(N2CCN(C(=O)c3ccc4c(c3)N(Cc3cccc(Cl)c3)C(=O)c3ccccc3S4=O)CC2)c1C (centres undefined)	·	-19%	·	-28%	10	-15%[46.1 µM]
COCCC1CCCCN1C(=O)c1cc(COc2ccc(-n3cncn3)cc2)on1 (centres undefined)	10µM*	-21%	?	-20%	-74*	?
C=CCNC(=S)N/N=C/c1ccc(C)cc1C	-19%	-11%	?	i	-62*	?
O=C(CSc1ncccc1C(=O)Oc1ccccc1Cl)Nc1ccc(C(F)(F)F)cc1Cl	·	?	·	?	-16	?
COc1cccc(Nc2nc(N)c([N+](=O)[O-])c(N3CCOCC3)n2)c1	-11%	·	·	·	59	·
CCO[C@@H]1OC(C(N)=O)=C[C@H](c2ccc3c(c2)OCO3)[C@H]1CCCO	16%	-6%	·	i	-95*	·
CCc1c(C)sc2c1CCN(Cc1ccccc1)C2c1ccccc1 (centres undefined)	·	-10%	·	-29%	-102*	?
Cc1ccc2cc(CN(CC3CCCO3)C(=S)Nc3ccccc3)c(=O)[nH]c2c1 (centres undefined)	-14%	-27%	?	?	-37	-2%
CCCCN1C(=O)C(NC(=O)c2ccc(C(C)(C)C)cc2)(C(F)(F)F)C(C(=O)OC)=C1C (centres undefined)	·	-6%	?	13%	1	-2%[46.1 µM]
CCOC(=O)Nc1cccc2ccccc12	2%	-18%	7%	-12%	?	-11%
COc1cc(C2C(C#N)=C(N)Oc3cc(N(C)C)ccc32)cc2c1OCO2 (centres undefined)	16%	?	?	?	-78*	0.52µM*
CN(C)C(=O)c1ccc(-c2nc(NCc3cccnc3)c3ccccc3n2)cc1	·	-19%	·	-19%	·	·
Cc1cc(C)cc(N(C)S(=O)(=O)c2nnc(NC(=O)C(C)C)s2)c1	24%	-23%	?	-11%	?	?
CC(=O)Nc1ccc(S(=O)(=O)N2CCN=C2SCc2ccc([N+](=O)[O-])cc2)cc1	10µM*	-17%	13µM*	-11%	?	?
